This is a sample that favours compounds with a hit; in the whole collection about 10% have one here.
NIH3T3 tox: Cytotoxic Profiling in NIH 3T3 Cell Line of Diverse Libraries Using Quantitative High-Throughput Screening | NIH 3T3 viability, CellTiter-Glo ATP luminescence, 48-72 h | Potency, µM (top dose mostly 96.7 µM), for the others: at the highest dose activity change, negative = cytotoxicity, usual class: inhibitors | 94,000 tested, 4.3% active; also: nearly all actives have a fitted effect of over 55% in size
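Cytotoxicity is measured as loss of cellular ATP: NIH 3T3 cells (400/well) are exposed to compound for 48 or 72 hr at 37 °C, then CellTiter-Glo luminescence is imaged after 10 min at room temperature.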
hNpr1 antagonist: Natriuretic polypeptide receptor (hNpr1) antagonism - Primary qHTS. Atrial natriuretic peptide receptor 1 (Homo sapiens), P16066. HEK293 hNpr1 GloSensor cGMP, ANP-stimulated luminescence. Potency, µM (doses to about 46.3 µM), inactives show at the top dose activity change, negative = inhibition, actives largely listed as inhibitors. 76,000 tested, 1.6% active; calls by dose curve; also: nearly all actives have a fitted effect of over 60% in size
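Compound pre-incubated 30 min at room temperature on GloSensor-loaded HEK293 cells stably carrying hNpr1 and the pGS-40F cGMP biosensor. Stimulation uses hNppA at 0.1 nM final; luminescence is taken at baseline and 20 min post-agonist.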
FLuc inh: Firefly luciferase inhibition profiling of diverse chemical library using quantitative high-throughput screening. purified P. pyralis luciferase, luminescence, biochemical. Potency, µM (highest dose often 115 µM), actives largely listed as inhibitors. 76,000 tested, 2.5% active. AID 1347043, 2019; also: nearly all actives have a fitted effect of over 65% in size
Target sequence (P08659 whole entry, looked up): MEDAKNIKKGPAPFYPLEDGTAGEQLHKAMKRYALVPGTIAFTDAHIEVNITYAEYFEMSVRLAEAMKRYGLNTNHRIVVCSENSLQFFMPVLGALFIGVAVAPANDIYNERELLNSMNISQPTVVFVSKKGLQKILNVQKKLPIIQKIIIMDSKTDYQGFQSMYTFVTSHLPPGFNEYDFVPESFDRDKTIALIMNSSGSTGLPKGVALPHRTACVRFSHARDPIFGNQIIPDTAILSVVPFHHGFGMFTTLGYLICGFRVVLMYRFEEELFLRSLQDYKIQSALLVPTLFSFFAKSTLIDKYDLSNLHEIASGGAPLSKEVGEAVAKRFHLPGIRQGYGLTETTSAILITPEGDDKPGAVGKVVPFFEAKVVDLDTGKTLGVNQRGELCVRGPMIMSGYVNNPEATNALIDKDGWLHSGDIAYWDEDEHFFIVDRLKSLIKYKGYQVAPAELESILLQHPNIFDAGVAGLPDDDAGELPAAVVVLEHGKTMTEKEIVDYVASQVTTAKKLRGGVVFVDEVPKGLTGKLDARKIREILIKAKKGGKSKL
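Purified 10nM P. pyralis luciferase with 10uM D-luciferin and 10uM ATP in 50mM Tris acetate pH 7.5, 10mM Mg acetate, 0.01% Tween-20, 0.05% BSA. qHTS titration; luminescence read by CCD imager.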
GPT2 inh: Primary qHTS assay for inhibitors of Glutamate pyruvate transaminase 2 (GPT2); Recombinant GPT2, coupled pyruvate oxidase/HRP Amplex Red fluorescence; Potency, µM (doses to about 57.7 µM), for inactives: top-dose activity change, negative = inhibition, hits mostly inhibitors; 100,000 tested, 0.25% active; also: nearly all actives have a fitted effect of over 60% in size
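Fluorescence read-out: pyruvate from GPT2 turnover coupled to pyruvate oxidase, HRP and Amplex Red (0.2mM ThPP, 0.2U/mL PO and HRP, 50uM Amplex final). Substrates 250uM a-KG, 2mM L-alanine; enzyme 10ng/uL; 30 min RT.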
HEK293 tox: Cytotoxic Profiling in HEK 293 Cell Line of Diverse Libraries Using Quantitative High-Throughput Screening. Potency, µM (series often up to 115 µM), inactives show at the top dose activity change, negative = cytotoxicity, actives largely listed as inhibitors. HEK 293 viability, ATP luminescence (CellTiter-Glo), 48-72 h. 94,000 tested, 6.6% active. AID 1345083, 2018; also: nearly all actives have a fitted effect of over 60% in size
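Cells seeded first (HEK 293, 250 cells/well), then compound added by pintool. Incubation ran 48 or 72 hr at 37 degree Celsius. CellTiter-Glo was added and luminescence imaged after 10 min at room temperature.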
* marks the source's active call; other numbers are inactive results; i = inactive; ? = inconclusive; . = no result given; ! = repeats disagree; [ ] = remark or other dose. Unless noted, calls follow the shape of the dose curve; as a rule, active = well fitted curve in the direction sought with a large enough effect; inconclusive = small, poorly fitted or top-dose-only effect, or another doubt; inactive = no such curve, though single readings can be large; an effect the other way counts as inactive or inconclusive. % is scaled to controls: 0 for no effect and ±100 for the full control effect; potency is read from the fitted curve at half-maximal effect.

SMILES	NIH3T3 tox	hNpr1 antagonist	FLuc inh	GPT2 inh	HEK293 tox
Cc1cccc(-c2noc([C@@H]3Cc4nc[nH]c4CN3C(=O)COCC(=O)O)n2)c1	-27.7%[174 µM]	-1.0%[70.6 µM]	56.2µM*	-11.3%[88.5 µM]	-7.6%[172 µM]
Cc1ccc(CCNC(=O)C2CCN(C(=O)c3nnn4c3COC(c3ccc(C)cc3)C4)CC2)cc1 (stereo not drawn)	-11.4%	1.3%	8.91µM*	-3.5%	-9.2%
O=C(NCc1cccc(C(F)(F)F)c1)C1CCCN(Cc2cccc(-c3ccsc3)c2)C1 (stereo not drawn)	12.6µM*	.	.	.	31.6µM*
O=C(NC1C=CS(=O)(=O)C1)c1ccc2nc(-c3ccc(F)cc3)cn2c1 (stereo not drawn)	?	4.5%	39.8µM*	-0.5%	44.7µM*
COc1ccc(Nc2ccnc(N3CCC(NC(=O)c4cccc(Cl)c4)CC3)n2)cc1	28.2µM*	.	.	?	14.1µM*
COc1cc(OC)cc(-c2nn(-c3ccc(C)cc3C)c(OC(C)=O)c2-c2ccc(NC(C)=O)cc2)c1	?	-18.0%	i	12.6µM*	?
Cc1ccc(Nc2ccnc(N3CCC(NC(=O)c4ccc(Cl)cc4)CC3)n2)cc1	31.6µM*	.	.	i	22.4µM*
CC(=O)Nc1ccc(C(=O)NC2CCN(CCn3nc4n(c3=O)CCCC4)C2)cc1 (stereo not drawn)	i	.	.	.	i
COCCNC(=O)C1(C)CN(C)Cc2ccc(Nc3ccccc3)nc21 (stereo not drawn)	-22.5%[138 µM]	-0.3%[70.6 µM]	i	-5.0%[88.5 µM]	?
O=C(CN1C(=O)CCC1=O)N1CCC(c2noc(-c3ccccn3)n2)C1 (stereo not drawn)	3.6%	4.1%	i	i	4.8%
COc1cccc(CC(=O)NC2CCN(C(=O)c3cc4c(=O)[nH]c(C)cn4n3)CC2)c1	3.6%	17.1%	i	1.2%	7.3%
O=C1NC(=NC2CCCCC2)C2(CCN(Cc3cccnc3)C2)N1c1cccnc1 (stereo not drawn)	39.8µM*	.	.	i	i
COc1ccc(OCc2nc3c(n2Cc2ccccc2)C(=O)N(Cc2ccccc2F)CCN3)cc1OC	?	-16.6%	i	-15.9%	?
O=C(NCCNC(=O)c1ccc(-c2cccc(C(F)(F)F)c2)cc1)c1ccncc1	?	.	.	.	39.8µM*
Cc1cnc(C2CCOCC2)n1C1CCN(C(=O)Nc2ccc3c(c2)OCCO3)CC1	-10.5%	1.8%	35.5µM*	i	-16.7%
COc1cccc(CN2CC[C@@H](CO)N(C)c3cccnc3C2)c1	-1.1%[138 µM]	2.4%[70.6 µM]	i	-3.4%[88.5 µM]	i
Cc1cccc(C(=O)N2CCCC(c3nnnn3C)C2)c1 (stereo not drawn)	i	6.9%	i	i	i
COCCNc1ncc(-c2ccc([S+](C)(=O)[O-])cc2)c2c1OCC2	?	-0.4%[70.6 µM]	i	i	-17.4%[172 µM]
Cc1c(CN(C)Cc2cccc3ncccc23)c(=O)n(-c2ccccc2)n1C	-24.6%	-0.5%	i	-15.4%	-8.1%
CN(C)C[C@@H]1CN(S(C)(=O)=O)C[C@H]1NC(=O)c1c(F)cccc1Cl	1.0%	0.8%	39.8µM*	i	i
COCCNC(=O)C1CCCN1Cc1cccc(-c2ccc(C)c(Cl)c2)c1 (stereo not drawn)	35.5µM*	.	.	.	39.8µM*
CNC(=O)CCn1ncc2cc(OCc3ccccc3-c3cccc(C)c3)ccc21	89.1µM*	-26.4%[70.6 µM]	44.7µM*	?	100µM*
Cc1cc(C(=O)N(C)CC2CCCN(CCc3ccccc3F)C2)n[nH]1 (stereo not drawn)	0.1%	3.3%	i	?	1.2%
Cc1cccc2nc(C(=O)N3CCn4nc(Cc5ccccc5)cc4C3)cn12	?	?	i	0.8%	44.7µM*
CCN1c2cc(C(=O)Nc3cccc(C(F)(F)F)c3)ccc2C(=O)N2CCCC21 (stereo not drawn)	35.5µM*	-5.0%	i	i	?
SMILES	NIH3T3 tox	hNpr1 antagonist	FLuc inh	GPT2 inh	HEK293 tox
CCOc1ccccc1NC(=O)Cn1c(N(C)Cc2ccccc2)nc(C)cc1=O	?	-13.0%	i	-1.6%	35.5µM*
COc1ncccc1-c1cc2[nH]ccc2c(C(=O)NCc2c(C)cc(C)[nH]c2=O)n1	50.1µM*	-0.4%[70.6 µM]	i	?	?
CC(C)c1nc(-c2ccc(OC3CCN(C(=O)Cc4ccccc4F)C3)cc2)no1 (stereo not drawn)	?	.	.	1.4%	35.5µM*
CC1=C[C@@H](CNC(=O)c2ccccc2)[C@H](C(C)C)C[C@H]1Cc1nc2ccncc2[nH]1	?	?	i	i	79.4µM*
O=C(NCc1ccncc1)c1cc(C2CC2)nc2c1c(C1CCCN1)nn2-c1ccccc1 (stereo not drawn)	20µM*	.	.	0.5%	44.7µM*
CC(C)N1C[C@@H]2C[C@H]1C(=O)N(Cc1cccnc1)c1ccccc1O2	?	0.3%[70.6 µM]	i	2.3%[88.5 µM]	-12.2%[172 µM]
Cc1cc2cc(-c3c(C)noc3C)nc(-c3ccc(CO)cc3)c2o1	28.2µM*	-1.9%[70.6 µM]	i	?	?
COCCCn1c(=O)c(C(=O)N2CCN(C(C)=O)CC2)nc2cccnc21	-23.0%	.	.	i	-11.9%
Cc1cc(C)c(CNC(=O)c2nc(-c3ccc(CO)cc3)cc3c2ccn3C(C)C)c(=O)[nH]1	?	3.6%	i	-7.0%	79.4µM*
Cc1ccc(-c2cccc(CN3CCCC(NC(=O)C(C)(C)C)C3)c2)cc1Cl (stereo not drawn)	-26.5%	.	.	.	?
O=C(Cc1ccccc1F)NC1CCN(c2cc(-c3cccs3)[nH]n2)C1 (stereo not drawn)	?	-17.9%	i	-23.0%	15.8µM*
CCCS(=O)(=O)N1CCC2(CC1)C(=O)N(c1cccc(F)c1)C2c1ccccc1 (stereo not drawn)	-26.5%	.	.	-0.7%	25.1µM*
O=C(CCc1ccccc1)N1CCOCC12CCN(Cc1ccccc1)CC2	35.5µM*	-11.1%[70.6 µM]	i	i	?

Screens from PubChem BioAssay.
